Assay results: PubChem BioAssay
The source made the active and inactive calls.

Key:
Albumin (Bos taurus) = Albumin (Bos taurus) (UniProt P02769); assay: compounds binding labelled BSA control protein – biochemical, small-molecule microarray, Alexa647 label, 635/667 nm fluorescence, artefact control for SMM control protein annotation, profiling panel (AID 1118); details: BSA-A647 binding, fluorescence 635 nm, higher = more signal;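 also: score merges 667 nm emission intensity and signal-to-noise per printed compound spot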
[1] = probe aXIP binding to arrayed compounds – biochemical, NeuroSMM set, 635/667 nm fluorescence, primary screen (AID 1119); details: small-molecule microarray, higher = more signal, called active from +8 up or from −8 down;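 also: probe is the protein aXip251-270 applied at 1 µg/mL to compound-printed slides; binding of probe to printed compounds measured as 667 nm fluorescence plus signal to noise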
[2] = probe aNOTCH3 binding on compound microarray – biochemical, small-molecule microarray, 635/667 nm fluorescence, primary screen (AID 1120); details: higher = more signal;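 also: probe is a biotin-tagged antibody raised against NOTCH3 rather than NOTCH3 protein; score merges spot fluorescence near 667 nm with spot signal to noise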
[3] = probe aNOTCH2 binding on compound microarray – biochemical, small-molecule microarray, 635/667 nm fluorescence, primary screen (AID 1121); details: higher = more signal;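 also: score merges feature fluorescence read at 667 nm with its signal to noise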
[4] = biological target: Carbonic anhydrase 2 (Homo sapiens) (UniProt P00918); assay: compounds binding carbonic anhydrase 2 – biochemical, small-molecule microarray, Alexa647-labelled CAII, profiling panel (AID 1122); details: CAII-A647 binding fluorescence, higher = more signal
[5] = COS7 lysate on small-molecule microarray, probe aHis, 635 nm (AID 1123); details: COS7 cell lysate, fluorescence, higher = more signal;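 also: z-score combines 667nm fluorescence intensity with signal-to-noise per printed compound spot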
[6] = probe aLAP1 signal on lysate-treated microarray – cell lysate, small-molecule microarray, COS7 lysate, primary screen (AID 1124); details: probe aLAP1, fluorescence, higher = more signal;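 also: lysate comes from COS7 cells expressing LAP1 and is applied at 0.3 µg/mL; score merges spot fluorescence near 667 nm with signal-to-noise over triplicate slides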
Sam68 (KHDRBS1) = assay: compounds binding KHDRBS1 protein – biochemical, small-molecule microarray, 635 nm fluorescence, primary screen (AID 1125); details: higher = more signal;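 also: score merges 667 nm channel intensity with signal to noise over triplicate slides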
[7] = test system: Chordin-like protein 2 (CHRDL2); assay: compounds binding chordin-like 2 – biochemical, small-molecule microarray, 635 nm fluorescence, primary screen (AID 1126); details: fluorescence 635 nm, higher = more signal;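 also: printed compound slides probed with Chrdl2 protein at 4 µg/mL for 1 h at 4 C; score merges 667 nm emission intensity with signal to noise over three replicate slides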
[8] = biological target: Concanavalin-A (Canavalia ensiformis) (UniProt P02866); assay: compounds binding concanavalin A lectin – biochemical, small-molecule microarray, Alexa647 label, 635 nm, artefact control for SMM control protein annotation, primary screen (AID 1127); details: ConA-A647 binding fluorescence, higher = more signal;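 also: z combines 667 nm emission intensity with signal-to-noise across three replicate slides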
Sequence of Concanavalin-A (Canavalia ensiformis) (P02866 whole entry, looked up): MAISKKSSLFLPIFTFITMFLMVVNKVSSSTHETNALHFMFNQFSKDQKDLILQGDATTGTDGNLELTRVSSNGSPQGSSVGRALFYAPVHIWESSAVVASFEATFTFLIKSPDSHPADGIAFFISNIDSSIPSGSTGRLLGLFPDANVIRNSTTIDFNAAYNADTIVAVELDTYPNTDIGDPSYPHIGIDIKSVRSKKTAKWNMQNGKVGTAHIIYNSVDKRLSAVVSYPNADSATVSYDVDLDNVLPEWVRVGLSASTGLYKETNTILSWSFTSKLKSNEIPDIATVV

Sequence of Albumin (Bos taurus) (P02769 whole entry, looked up): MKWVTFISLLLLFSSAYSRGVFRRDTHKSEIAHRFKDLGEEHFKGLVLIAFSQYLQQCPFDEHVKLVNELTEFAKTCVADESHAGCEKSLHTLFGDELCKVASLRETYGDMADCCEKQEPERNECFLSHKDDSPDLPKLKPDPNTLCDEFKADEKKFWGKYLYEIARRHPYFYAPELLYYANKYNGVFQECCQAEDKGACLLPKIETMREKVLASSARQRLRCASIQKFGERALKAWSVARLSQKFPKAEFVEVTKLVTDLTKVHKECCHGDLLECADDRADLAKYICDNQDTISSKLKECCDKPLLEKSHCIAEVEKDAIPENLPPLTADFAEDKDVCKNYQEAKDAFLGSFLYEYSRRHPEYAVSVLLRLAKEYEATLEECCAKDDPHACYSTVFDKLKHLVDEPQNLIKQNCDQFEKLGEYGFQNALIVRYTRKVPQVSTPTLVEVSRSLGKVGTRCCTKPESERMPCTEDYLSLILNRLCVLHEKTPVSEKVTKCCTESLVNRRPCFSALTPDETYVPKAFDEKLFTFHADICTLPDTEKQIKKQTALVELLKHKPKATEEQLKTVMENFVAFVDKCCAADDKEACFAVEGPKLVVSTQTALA

Compound | composite z-score (Albumin (Bos taurus)) | composite Z-score [1] | composite z-score [2] | composite z-score [3] | composite z-score [4] | composite z-score [5] | composite z-score [6] | composite z-score (Sam68 (KHDRBS1)) | composite z-score [7] | composite z-score [8]
COCCOC(=O)N1C(=O)[C@@]2(c3cc(C#CCNC(N)=O)ccc31)[C@H](C(N)=O)[C@H]1C(=O)O[C@H](c3ccccc3)[C@H](c3ccccc3)N1[C@@H]2c1ccc(O)cc1 | -0.153 | 0.003 (inactive) | 0.153 | 0.234 | 0.606 | 0.609 | -0.545 | -0.148 | 0.267 | -0.267
CCCCN1CC=CC23O[C@@H]4/C=C\CCCOC(=O)C4[C@H]2C(=O)N(CCCCCCO)[C@@H]3C1=O (stereo not given in full) | -0.768 | 0.276 (inactive) | -0.165 | -0.172 | 0.83 | 1.66 | 1.17 | 0.177 | -1.87 | -0.535
CCOC(=O)C[C@H]1[C@H](OC(=O)c2ccc(-c3ccccc3)cc2)[C@@H](NC(=O)C2CCCCC2)c2cc(OCCCO)ccc2N1C(=O)Cc1ccc(OC)cc1 | 0.561 | 0.204 (inactive) | -0.0362 | -0.182 | -0.0434 | 0.405 | 0.652 | 0.496 | 0.0463 | -0.361
C=C(C(=O)CC[C@H](OC(=O)c1ccccc1-c1ccccc1C(=O)O)c1ccc(OCCO)cc1)C(C)C | 0.816 | -0.691 (inactive) | 0.0282 | -0.106 | 0.59 | 1.61 | -0.284 | 0.884 | -0.0766 | 0.708
COC(=O)[C@H]1N=C(c2ccc(OCCCO)cc2)O[C@H]1c1ccccc1N=[N+]=[N-] | 0.177 | 0.408 (inactive) | 0.156 | 0.273 | 0.574 | 2.51 | 0.285 | 0.342 | 0.158 | 0.656
O=C1NC(=O)C2C1C=CC(C(O)c1ccc(F)cc1)N2Nc1ccc(Cl)cc1Cl (stereo not given) | 0.369 | 1.69 (inactive) | 0.0488 | -0.0113 | 0.732 | 2.4 | 0.591 | 0.246 | -0.242 | -0.345
CC(C)C[C@@H]1NC(=O)[C@@H]2C[C@H](C(=O)NCCCCCCNC(=O)CS)[C@H](c3ccc(O)cc3)N2C1=O | -0.025 | 0.0101 (inactive) | 0.133 | -0.0817 | 0.706 | 1.91 | 0.655 | 1.28 | 1.26 | 0.995
O=C(NC1CC1)[C@@H]1c2ccccc2C(=O)N(C2CCCCC2)[C@H]1c1ccc(CO)cc1 | -0.0383 | 0.635 (inactive) | -0.214 | -0.136 | 0.554 | 2.64 | 1.99 | 0.454 | -0.696 | 0.332
C=C(C(=O)CC[C@@H](OC(=O)c1ccccc1-c1ccccc1C(=O)O)c1ccc(CO)o1)C(C)C | -0.41 | 0.0692 (inactive) | -0.0858 | -0.112 | 0.75 | 0.163 | 0.464 | 0.754 | 0.386 | 0.278
COc1cccc(C)c1NC(=O)O[C@H]1[C@H](OC(=O)Nc2ccccc2)[C@@H](OC(=O)Nc2ccccc2)[C@@H](OC)O[C@@H]1CO | 0.541 | -0.376 (inactive) | 0.163 | -0.0811 | 0.461 | 2.66 | 0.665 | 1.29 | 0.174 | 1.08
O=C1O[C@H](c2ccccc2)[C@H](c2ccccc2)N2[C@H]1[C@@H](C(=O)Nc1nc3ccccc3s1)[C@]1(C(=O)Nc3ccccc31)[C@H]2c1ccccc1OCCO | 0.939 | 0.417 (inactive) | 0.0242 | -0.014 | 0.393 | 2.24 | 0.921 | 1.29 | -0.131 | 0.668
COC(=O)C1=CC(CCCO)=CC(c2ccc(CN3CCCC3)cc2)N(C)C=C1C(=O)OC (stereo not given) | 0.935 | 1.22 (inactive) | -0.105 | 0.0334 | 0.866 | 1.72 | 0.181 | 1 | 0.164 | 0.361
C=C(COC)C(=O)CC[C@H](OC(C)=O)c1ccc(CO)o1 | 0.485 | 4.03 (inactive) | -0.0328 | -0.14 | 0.472 | -0.273 | -0.218 | -0.893 | 0.268 | 0.753
COC(=O)[C@@]1(Cc2ccc(OC)cc2)[C@@H]2[C@@H](CC(=O)[C@H]2CC(=O)C(=O)N(C)C)CN1C(=O)c1ccccc1 | 0.964 | 0.289 (inactive) | 1.52 | 0.732 | 0.617 | 3.17 | 0.505 | 1.32 | -0.875 | 1.13
C=CCOC(=O)[C@H]1[C@@H]2C(=O)O[C@@H](c3ccccc3)[C@@H](c3ccccc3)N2[C@@H](c2ccc(OCCOC(=O)[C@@H]3C[C@@H]4C(=O)N[C@@H](Cc5ccccc5)C(=O)N4[C@@H]3c3ccc(O)cc3)cc2)[C@]12C(=O)Nc1ccc(I)cc12 | -0.257 | 0.661 (inactive) | 0.698 | -0.092 | 0.218 | 1.33 | -0.052 | 1.16 | 0.915 | 0.92
CN1C(=O)C2C=CC(C(O)c3ccc(I)cc3)N(N(c3ccccc3)c3ccccc3)C2C1=O (stereo not given) | 0.626 | 0.263 (inactive) | -0.0328 | 0.0129 | 0.243 | 0.307 | 0.249 | -0.397 | 0.0635 | 0.326

Compound | composite z-score (Albumin (Bos taurus)) | composite Z-score [1] | composite z-score [2] | composite z-score [3] | composite z-score [4] | composite z-score [5] | composite z-score [6] | composite z-score (Sam68 (KHDRBS1)) | composite z-score [7] | composite z-score [8]
COC(=O)[C@H](Cc1ccccc1)N1CC(C)(OC)O[C@@H](Cc2ccccc2)[C@H]1/C=C/C1CC1 (stereo not given in full) | -0.266 | 0.571 (inactive) | -0.165 | -0.108 | 0.348 | 0.763 | 0.106 | 0.417 | -0.359 | 0.371
COc1ccc([Si](C)(C)[C@@H]2[C@@H](CC(=O)N(CCO)Cc3ccccc3)O[C@]3(C(=O)N(Cc4cccc(I)c4)c4ccccc43)[C@H]2C)cc1 | -0.783 | 0.0089 (inactive) | 0.0522 | -0.0576 | 0.364 | 0.763 | 0.363 | 1.01 | 1.12 | 0.779
CCOC(=O)C1=CCC(c2cccn2C(=O)OC(C)(C)C)N(S(=O)(=O)c2ccc(C)cc2)C1 (stereo not given) | 0.871 | 0.76 (inactive) | 0.17 | 0.0351 | 0.523 | 2.82 | 0.421 | 0.948 | 0.551 | 0.722
C=CC[C@H](O)c1ccc(O)c2ccccc12 | -0.491 | 0.579 (inactive) | 0.037 | -0.0904 | 0.421 | 1.63 | 0.0233 | 1.06 | 1.4 | 0.79
CN1C(=O)C2C(C1=O)C1C=C(CCCO)C2C(C2CC2)N1C (stereo not given) | 0.913 | 0.178 (inactive) | -0.16 | -0.149 | 0.839 | 0.746 | -0.67 | -0.293 | -0.338 | -1.39
COCCCNC(=O)[C@@]1(c2ccc([N+](=O)[O-])cc2)CC(=O)N(C2CCCCC2)[C@@H]1c1ccc(CO)cc1I | -0.102 | 2.09 (inactive) | -0.095 | 0.0409 | 0.427 | 2.23 | 0.426 | 1.03 | 0.151 | 1.14
C=CCNC(=O)[C@H]1[C@@H]2C(=O)O[C@@H](c3ccccc3)[C@@H](c3ccccc3)N2[C@@H](c2ccc(OCCO)cc2)[C@]12C(=O)N(C(=O)OCCOC)c1ccc(C#CCNC(N)=O)cc12 | 0.452 | -0.0518 (inactive) | 0.0927 | -0.0132 | 0.396 | 1.73 | 0.812 | 1.22 | 0.742 | 1.11
C[C@@]1([C@@H](NS(=O)(=O)c2cccc3cccnc23)c2ccc(-c3ccccc3)cc2)C[C@H]1C1CCCCC1 | 0.533 | -0.343 (inactive) | 0.314 | 0.131 | 0.549 | 2.06 | 0.165 | 0.292 | -0.214 | 0.391
CC(C)(C)OC(=O)CC[C@@]1(C(=O)N2CCOCC2)N=C(c2ccc(OCCCO)cc2)O[C@@H]1c1ccccc1CN=[N+]=[N-] | 0.966 | 1.31 (inactive) | 0.144 | 0.23 | 0.829 | 3.77 | 0.86 | 1.29 | -0.406 | 1.09
C=CCC(OC(C)=O)[C@@H]1[C@@H](N(Cc2ccc(-c3ccccc3)cc2)C(=O)Cc2ccc(OC)cc2)c2cc(OCCCO)ccc2N1C(=O)Cc1ccc(OC)cc1 (stereo not given in full) | -0.0621 | 0.445 (inactive) | 0.464 | 0.146 | 0.306 | 0.248 | 0.302 | 0.0538 | 0.235 | -0.0563
C=CCC(OC(C)=O)[C@@H]1[C@@H](N(Cc2cccc3ccccc23)C(=O)c2ccc(C)cc2)c2cc(OCCCO)ccc2N1C(=O)Cc1ccc2ccccc2c1 (stereo not given in full) | 0.706 | -0.758 (inactive) | -0.0044 | -0.149 | 0.15 | 0.738 | -0.0124 | -1.29 | 0.0854 | -0.0292
COC(=O)C[C@H]1O[C@]2(C(=O)N(C)c3ccccc32)[C@@H](C)[C@@H]1[Si](C)(C)c1ccccc1 | -0.0967 | -0.142 (inactive) | 0.16 | -0.171 | 0.288 | 0.198 | 0.216 | 0.898 | 0.816 | 0.593
C=C(COC)/C(=C/C[C@@H](OC(=O)c1ccncc1)c1ccccc1OCCO)c1cnc2ccccc2c1 | 0.57 | 0.341 (inactive) | 0.265 | -0.0762 | 0.962 | 0.562 | 0.475 | 1.3 | 1.38 | 1.22
COC(=O)Cn1c(C(=O)N(C)C)cc2c1C[C@H]1CN(C(=O)c3ccccc3)[C@@](Cc3ccccc3)(C(=O)OC)[C@@H]21 | 0.759 | -0.265 (inactive) | 0.194 | 0.417 | 0.792 | 1.55 | 0.817 | -0.627 | -0.537 | 0.169
C=C(C(=O)CC[C@@H](OC(=O)c1ccccc1-c1ccccc1C(=O)O)c1ccc(OCCO)cc1)C(C)C | 0.0832 | -0.32 (inactive) | 0.169 | -0.0876 | 0.801 | 0.393 | -0.0004 | 0.929 | 0.639 | 0.94
CC(=O)NCCCC[C@@H]1NC(=O)[C@H]2C[C@@H](C(=O)NCCCCCN)[C@@H](c3ccc(O)cc3)N2C1=O | 0.675 | 0.0898 (inactive) | -0.0677 | -0.0706 | 0.413 | 1.1 | -0.15 | 1.21 | 0.851 | 0.966
